M1 antag = antagonists of rat M1 muscarinic receptor. Muscarinic acetylcholine receptor M1 (Rattus norvegicus), P08482. CHO-M1 cells, Fluo-4 calcium, ACh EC80 antagonist mode; hits give low values. B-score at 10 µM. hit rate 3.4% among 64,000. AID 628, 2007;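 active = calcium fluorescence response, raw or row-and-column corrected B-score, differing from the plate sample mean either way at a set confidence level, mostly lower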
WNV NS2B-NS3 inh = inhibitors of WNV NS2B-NS3 protease, primary screen, biochemical, fluorogenic substrate | Genome polyprotein (West Nile virus), P06935 | fluorogenic substrate Ex360/Em465; hits give low values | z-score (no concentration beside the values) | hit rate 0.18% among 65,000 | AID 577, 2007; in the data active = z-score below about -3
D1 allo mod = D1 CRE-luciferase signal change, two-sided – cell-based, HEK293 D1, dopamine EC30, D1 allosteric modulator project, primary screen; D(1A) dopamine receptor (Homo sapiens), P21728; B-score at 10 µM; hit rate 5.9% among 58,000; dopamine EC30 potentiation; actives deviate in either direction;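 active = luminescence count or its row- and column-corrected plate score outside the 99.7% band of the plate's sample wells, on either side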
Target sequence (P21728 whole entry, looked up): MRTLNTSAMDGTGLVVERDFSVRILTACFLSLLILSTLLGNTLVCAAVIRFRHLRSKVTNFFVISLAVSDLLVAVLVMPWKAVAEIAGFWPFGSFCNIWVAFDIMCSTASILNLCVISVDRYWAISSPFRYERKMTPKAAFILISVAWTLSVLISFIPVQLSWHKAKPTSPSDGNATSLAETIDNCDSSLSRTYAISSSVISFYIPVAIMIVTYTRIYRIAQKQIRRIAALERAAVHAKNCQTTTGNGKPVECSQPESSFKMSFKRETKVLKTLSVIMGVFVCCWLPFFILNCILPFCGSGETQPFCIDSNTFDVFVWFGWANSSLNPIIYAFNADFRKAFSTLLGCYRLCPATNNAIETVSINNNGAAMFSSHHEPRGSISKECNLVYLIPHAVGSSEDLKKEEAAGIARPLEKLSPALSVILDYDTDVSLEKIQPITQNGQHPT
mHtt clearance = clearance of mutant huntingtin inclusions, primary screen, imaging, HeLa Exon1htt(103Q)mCFP, confocal imaging. aggregate imaging; zero = plate's median compound well. inhibition, % at 1.5 µM. hit rate 0.42% among 47,000. AID 853, 2007;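 active = inhibition of aggregate fluorescence above about 70%, also judged a hit by eye on the cell image, limit read from the data, passing the limit was not always enough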;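 also: cells exposed to compound for three days before fixation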
M1 agonist = M1 muscarinic receptor agonists, primary screen, CHO-M1 cells, Fluo-4 calcium, agonist mode; Fluo-4 calcium fluorescence; hits give high values; AID 626, 2007; hit rate 3% among 64,000; Muscarinic acetylcholine receptor M1; B-score at 10 µM;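 active = fluorescence rise, raw or as B-score row- and column-corrected plate score, outside the 99.7% band of its plate's samples, either direction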
Numbers without * were called inactive; x = no result shown. Most compounds without a hit are left out; they make up all but 8.9% or so of the library.

SMILES | M1 antag | WNV NS2B-NS3 inh | D1 allo mod | mHtt clearance | M1 agonist
Cc1nc2cc(N3CCCCC3)c(NC(=O)c3cccnc3)cc2c(=O)n1Cc1ccccc1 | 2.8* | 1.4 | -0.084 | 38 | -0.13
CC(C)c1nc2oc3c(NCc4ccccn4)ncnc3c2c2c1COC(C)(C)C2 | 0.42 | -0.13 | 8.7* | x | 4.6*
COc1ccc(OC)c(N/C=C2/CCCCC2=O)c1 | 0.18 | -0.41 | 1.9 | x | 0.055
CN1CCN(C(=O)c2cc3nc(-c4ccc(Cl)cc4)cc(C(F)(F)F)n3n2)CC1 | 0.87 | 1.3 | -3.7* | 3 | -1.7
CCOC(=O)C1CCCCN1Cc1cccc(OC)c1OC (stereo not given) | x | x | x | 50 | x
COc1ccc(-c2nc3c(=O)n(C)c(=O)[nH]c3n2CCc2ccccc2)cc1 | 0.052 | -3.5* | -0.2 | x | 0.31
CCOC(=O)C1CCN(CC(=O)Nc2c(C(=O)OC)[nH]c3ccccc23)CC1 | -0.64 | -0.48 | -0.66 | -46 | -0.16
CCc1cccc2c(C#N)cn(CCOc3ccccc3OC)c12 | 0.82 | 0.7 | -0.79 | x | -0.5
Cc1nc2oc3c(NCc4ccccn4)ncnc3c2c2c1COC(C)(C)C2 | -0.34 | -0.91 | 12* | x | -0.19
CN(CCCNC(=O)C1CCC(=O)N1Cc1ccc(F)cc1)c1ccccc1 (stereo not given) | 0.029 | -0.46 | -0.017 | -250 | -0.065
Brc1ccc2ncnc(Nc3ccc(N4CCOCC4)cc3)c2c1 | -0.57 | 0.78 | -1.6 | x | -0.026
O=C(c1cn(-c2ccccc2)nc1-c1ccncc1)n1nnc2ccccc21 | -1.5 | -0.82 | 12* | x | 0.73
NC(=O)NC(Cc1ccccc1)c1ccccc1 (stereo not given) | -0.24 | 0.36 | x | x | 2.3*
Clc1ccc(-n2ncc3c(N4CCCCCC4)ncnc32)cc1 | 0.36 | 0.14 | -8.6* | x | -0.025
Cn1c(CN2CCOCC2)nnc1SCC(=O)NCCc1ccccc1 | 0.0078 | 0.35 | -0.79 | -35 | -0.05
O=S(=O)(NC1CCCCC1NCc1ccco1)c1ccc(Cl)cc1 (stereo not given) | -0.86 | -1.1 | -2.3* | x | -0.32
Cc1cc2c(s1)c1cnn(CC(=O)NCCc3ccccc3)c(=O)c1n2C | 3.1* | 0.21 | 0.47 | 28 | 0.0053
COC(=O)C1CCN(c2nc3ccccc3nc2C(C#N)C(=O)NCCc2ccccc2)CC1 (stereo not given) | 0.11 | 0.91 | x | x | 25*
COc1ccc(OC)c(NC(=O)CSc2nnnn2-c2ccc3c(c2)OCO3)c1 | 0.047 | -0.68 | 1.4 | -39 | -0.017
CN1C(=O)N(CN2CCCCC2)C2C1N(C)C(=O)N2CN1CCCCC1 (stereo not given) | -0.48 | -12* | -0.56 | -18 | -0.11
CCOc1cccc(C=Nc2cc(C)cc(C)c2O)c1O | 0.46 | -1.1 | -3.8* | -38 | -0.05
CN(C)c1nc2n(c(=O)n1)C(C#N)CS2 (stereo not given) | 3* | 0.06 | 0.59 | x | -0.059
CCOC(=O)c1oc2ccccc2c1CN1CCN(c2ccccc2)CC1 | 0.87 | -0.78 | -0.32 | -34 | 0.11
Oc1ccccc1CNn1cnnc1 | 0.24 | 0.28 | x | 30 | -0.2
COC(=O)c1cc(OC)c(OC)cc1NC(=O)c1c(C)noc1C | -0.12 | -0.38 | 0.19 | x | -0.27
SMILES | M1 antag | WNV NS2B-NS3 inh | D1 allo mod | mHtt clearance | M1 agonist
CCn1nnnc1SCC(=O)Nc1nc2ccc(OC)cc2s1 | x | x | x | -36 | x
Cc1ccc(-n2c(=O)[nH]cc(C(=O)Nc3ccc4c(c3)OCCO4)c2=O)cc1 | -0.5 | 1.4 | -5* | x | 0.095
COC(=O)c1cc(-c2ccc(OC)c(OC)c2)n[nH]1 | 0.68 | 1.4 | 7* | x | -0.12
CCCn1c(=NC(=O)c2ccncc2)c(C(=O)OCC)cc2c(=O)n3cccc(C)c3nc21 | -0.73 | 0.46 | -0.37 | x | 0.54
CCCn1c(=O)c(C(=O)Nc2c(C)n(C)n(-c3ccccc3)c2=O)c(O)c2ccccc21 | -11* | -0.8 | -0.17 | x | -0.013
COCC(=O)Nc1nc2ccc(C)cc2s1 | 0.09 | 0.51 | -5* | x | -0.12
CCN(CC)S(=O)(=O)c1cccc(-c2nnc(SCC(=O)c3ccc(Cl)s3)n2C)c1 | -1.6 | 0.09 | 1.6 | x | 0.81
Cc1cccc(C(=O)Nc2cc(=O)n(C)c(=O)n2C)c1 | -0.38 | -0.41 | 0.82 | x | -1.1
CCCCNc1ncnc2c1cnn2-c1ccccc1 | 0.25 | -0.44 | -3.6* | 42 | 0.81
Cc1ccc(-n2nnnc2SCC(=O)Nc2ccc3c(c2)COC3=O)cc1C | -0.073 | 1.5 | 0.076 | -6 | 0
COC(=O)c1ccc2nc(C(F)(F)F)[nH]c2c1 | 0.6 | -0.54 | -0.3 | x | -1.1
COCCn1c(C)cc(C(=O)COC(=O)C23CC4CC(CC(O)(C4)C2)C3)c1C | 0.8 | -0.73 | -4.6* | -14 | 0.34
Cc1nn(Cc2ccccc2)c(C)c1CCC(=O)O | -0.72 | 0.04 | 0.83 | 29 | 0.29
COc1ccc(Cn2nnnc2C(c2ccccc2)N2CCN(C3CCCC3)CC2)cc1 (stereo not given) | 1.9* | 0.2 | 0.0051 | x | 0.55
Cn1c(=O)cc(OCC(=O)NCCCN2CCN(c3cccc(Cl)c3)CC2)c2ccccc21 | 0.18 | -0.11 | -5.3* | x | -1
Cc1ccc(NC(=O)CSc2nc3nc(C)cc(C)c3c(=O)[nH]2)cc1 | 0.48 | 0.84 | 3.9* | x | 0.42
COc1ccc(-c2noc(CN(C)S(=O)(=O)c3ccccc3)n2)cc1OC | -0.36 | 0.68 | 1.8 | 5 | -0.51
O=C(c1cc(-c2cccc(O)c2)on1)N1CCOCC1 | -0.71 | 0.34 | -5* | x | 0.13
COc1ccc(N2CCN(C(=O)CC3NC4CCCCC4NC3=O)CC2)cc1 (stereo not given) | -0.23 | -0.36 | 1.5 | x | -0.043
Cc1ccn2cc(C(=O)Nc3ccc4c(c3)OCCO4)nc2c1 | 0.79 | -0.38 | -4.5* | x | 0.17
CCn1c(SCC(=O)Nc2cc(C)on2)nc2sc(C)c(C)c2c1=O | 1.2 | 1.6 | 6.9* | x | -0.15
CCCCCCNC(=O)c1c(O)c2ccccc2[nH]c1=O | 0.56 | 0.17 | 0.66 | x | -0.23
COc1cccc(CNC(=O)C2CCN(S(=O)(=O)c3ccc4c(c3)CCC(=O)N4)CC2)c1 | 0.71 | -3.3* | -0.23 | x | -0.58
CCN1CCc2c(sc(NC(=O)c3ccc(S(=O)(=O)N4CCOCC4)cc3)c2C(N)=O)C1 | -0.34 | -1.9 | x | x | 0.8
Nc1nc(N2CCCCC2)nc(N(c2ccccc2)c2ccccc2)n1 | -0.22 | 0.43 | -0.38 | -172 | -0.16
CC(C)CCn1c(N)c(S(=O)(=O)c2cccs2)c2nc3ccccc3nc21 | -0.15 | -0.33 | 4.1 | -11 | -0.29
CCC1Oc2ccc(C)cc2N(CC(=O)N(Cc2cccnc2)Cc2ccc(C)o2)C1=O (stereo not given) | -1.5 | -0.85 | -0.053 | -19 | 4.4*
CC1CN(c2nc3ccccc3nc2C(C#N)C(=O)NCc2ccc3c(c2)OCO3)CC(C)O1 (stereo not given) | -0.54 | -0.06 | 0.28 | 64 | 9.8*
CCOC(=O)C(CC(=O)O)N1CCCCC1 (stereo not given) | 0.29 | -3.1* | x | 25 | 0.015
